Measured values as given in PubChem BioAssay (NCI).
This is part of a sample that, as a whole, favours compounds with a hit. Of some 79,000 tested, about 15% had one in any assay. Rule as the data show it: active = growth inhibition above about 70%; inactive = the rest.

Legend:
[1] = NCI Yeast Anticancer Drug Screen. Data for the rad50 strain (AID 155);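 also: 0% = growth of vehicle-only cultures of the same strain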; details: S. cerevisiae rad50 strain growth inhibition; at 50.0 µM; stronger effect = higher value
Procedure, shortened: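 Growth of the mutant yeast was measured after compound exposure and referenced to vehicle-treated cultures.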

[2] = NCI Yeast Anticancer Drug Screen. Data for the mec2-1 strain (AID 157); details: S. cerevisiae mec2-1 strain, at 50.0 µM, stronger effect = higher value
Procedure, shortened: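 Vehicle-treated cultures served as reference for growth inhibition of compound-exposed mec2-1 yeast.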

[3] = NCI Yeast Anticancer Drug Screen. Data for the sgs1 mgt1 strain (AID 161);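 also: 0% = growth of cultures given vehicle only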; details: S. cerevisiae sgs1 mgt1 strain, at 50.0 µM, stronger effect = higher value
Procedure, shortened: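 Inhibition of yeast growth, normalised to vehicle-treated controls, is reported for a strain bearing genetic alterations in DNA damage repair.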

[4] = NCI Yeast Anticancer Drug Screen. Data for the cln2 rad14 strain (AID 165);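 also: 0% = growth equal to vehicle treated cultures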; details: S. cerevisiae cln2 rad14 strain, at 50.0 µM, stronger effect = higher value
Procedure, shortened: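 Each compound was tested on cln2 rad14 yeast. Inhibition of growth was calculated against vehicle-exposed controls.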

[5] = NCI Yeast Anticancer Drug Screen. Data for the bub3 strain (AID 167); details: S. cerevisiae bub3 mutant strain, at 50.0 µM, stronger effect = higher value
Procedure, shortened: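 Whole-cell yeast assay. The mutant strain was incubated with compounds, and growth inhibition was determined by comparison with vehicle-treated cells.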

[6] = NCI Yeast Anticancer Drug Screen. Data for the mlh1 rad18 strain (AID 175); details: S. cerevisiae mlh1 rad18 strain growth inhibition; at 50.0 µM; stronger effect = higher value
Procedure, shortened: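 Vehicle-treated cultures served as the reference for growth inhibition in a yeast strain carrying DNA damage repair alterations exposed to each compound.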

Measured: growth inhibition

COC(=O)C(/C(=N/NC(=O)c1ccncc1)C(=O)Nc1ccccc1OC)c1nc2ccc(Cl)cc2[nH]c1=O (stereo unspecified)
inactive: [1] 5.8% | [2] -6% | [3] -11% | [4] -38% | [5] -17.7% | [6] 11.4%

COc1ccc(-n2cc[n+](C)c2/C=N\O)cc1
inactive: [1] -3.1% | [2] 0.95% | [3] 3.2% | [4] -43.3% | [5] -31.8% | [6] -13.6%

Cc1ccc(O)c(Cc2cc(C)cc(Cc3cc(C)ccc3O)c2O)c1
inactive: [1] 30.2% | [2] -7.85% | [3] 15.2% | [4] 36.9% | [5] -2.85% | [6] 42.4%

COc1cc(NCc2c(O)ccc3ccccc23)c2ncccc2c1
inactive: [1] 46.1% | [2] 28.1% | [3] 13.1% | [4] -11.2% | [5] 7.75% | [6] 62.8%

CCOC(=O)CCC(Cl)(Cl)Cl
inactive: [1] 14% | [2] -9.95% | [3] -1.45% | [4] -39% | [5] -7.85% | [6] 9.2%

CCCN1CCc2c([nH]c3cc(OC)ccc23)C1C (stereo unspecified)
inactive: [1] 27.9% | [2] -4.15% | [3] -5.05% | [4] 1.9% | [5] 7.35% | [6] 3.2%

C=CCN1C(=O)NC(=O)C1c1ccsc1 (stereo unspecified)
inactive: [1] -14.7% | [2] -0.25% | [3] -22.2% | [4] -34.2% | [5] -1.45% | [6] 2.6%

COc1cc2cc(-c3ccc(Cl)c(Cl)c3)[n+](C)cc2cc1OC
inactive: [1] 36% | [2] 20.1% | [3] 35.3% | [4] 21.6% | [5] -3.55% | [6] 13.7%

O=P12N(CCN1c1ccccc1)CCN2c1ccccc1
inactive: [1] -26.4% | [2] -34.1% | [3] -13.8% | [4] 19.6% | [5] 10.2% | [6] -25.5%

O=C(Sc1c(-c2ccccc2)c(=O)n(-c2ccccc2)c(=S)n1-c1ccccc1)c1ccc(Cl)cc1
inactive: [1] 2.75% | [2] 3.9% | [3] 16.1% | [4] -4.35% | [5] 5.4% | [6] 12.8%

O=C(N/N=C/c1c(O)ccc2ccccc12)c1ccccc1
inactive: [1] 29% | [2] 11.3% | [3] 42.1% | [4] 5% | [5] 16.1% | [6] 26.4%

COc1ccc(C(=O)C(C)(CCC#N)CCC#N)cc1
inactive: [1] -10.3% | [2] -6.3% | [3] 3.25% | [4] -44.6% | [5] 14.3% | [6] 2.3%

C=C=CON1CCCCC1
inactive: [1] -16% | [2] 14.9% | [3] -24.9% | [4] -5% | [5] -12.7% | [6] -0.6%

CCOC(=O)c1cc2nc(NC(=O)c3ccccc3)sc2n1C
inactive: [1] 4.85% | [2] 8.3% | [3] 7.3% | [4] 10.3% | [5] 6.4% | [6] 16.8%

COC(=O)/C=C(\C(=O)OC)c1cc(C)c2cc(C(C)C)ccc(C)c1-2
inactive: [1] 4.25% | [2] -22.2% | [3] 13% | [4] 13.8% | [5] -7.5% | [6] 17.9%

COC(=O)/C(=C\Nc1cccc(C)n1)S(=O)(=O)c1ccc(C)cc1
inactive: [1] -33.9% | [2] -1.55% | [3] 18.5% | [4] -21.5% | [5] 7.3% | [6] 12.8%

NC(=O)N(CCO)/N=C/c1ccc([N+](=O)[O-])o1
inactive: [1] 42.3% | [2] 15.7% | [3] 54.8% | [4] 17.9% | [5] 33.6% | [6] 59.9%

O=C(O)c1ccc(-c2ccc(C(=O)O)cc2I)c(I)c1
inactive: [1] 25.2% | [2] 2.2% | [3] 6.25% | [4] -5.25% | [5] 0.15% | [6] 10%

Nc1nc(C2CCCCC2)cs1
inactive: [1] 54.2% | [2] 29.8% | [3] 31.1% | [4] 16.1% | [5] 14.9% | [6] 20.4%

CCN(CC)c1ncnc2c1cnn2C
inactive: [1] -14.8% | [2] -14.4% | [3] 8.75% | [4] 11% | [5] -15.9% | [6] -28%

O=C([CH-]C(=O)C(F)(F)F)c1ccccc1.O=C([CH-]C(=O)C(F)(F)F)c1ccccc1.O=C([CH-]C(=O)C(F)(F)F)c1ccccc1.[Ru+3]
inactive: [1] -11.2% | [2] -13.8% | [3] -11.5% | [4] -22.7% | [5] 9.8% | [6] 4.75%
